This is a sample that favours compounds with a hit; in the whole collection about 1.2% have one here.
PTAP TSG101 blk: qHTS Assay for Iinhibitors of HIV-1 Budding by Blocking the Interaction of PTAP/TSG101; 340,000 tested, under 10 active; Potency, µM (titrated, usually from 115 µM), most hits filed as inhibitors; Tumor susceptibility gene 101 protein (Homo sapiens), Q99816; AID 493005, 2010; Fluorescence polarization, FITC-PTAP peptide / Tsg101 binding; active = well fitted inhibition curve with a large enough effect in the main read-out, with a control signal flat, not every such curve was filed as active; inconclusive = small, poorly fitted or top-dose-only effect, or effect the other way, or a change in a side signal; inactive = no such curve, though single readings can be large or run the other way
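Steps: Tsg101 binding domain dispensed (10 uM final), compounds pinned in DMSO, FITC-labeled PTAP-motif peptide added (50 nM final); after 20 min binding at room temperature, polarization measured.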
S-ASM inh: Inhibitors of Secretory Acid Sphingomyelinase (S-ASM): qHTS; Potency, µM (highest dose often 57.5 µM), actives largely listed as inhibitors; 340,000 compounds, 0.006% hits; Sphingomyelin phosphodiesterase (Homo sapiens), P17405; AID 504937, 2011; placental ASM, HMU-PC fluorogenic substrate, 60 min
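Human placenta-derived ASM preincubated with compound 10 min at room temperature, then reacted with 9 uM (final) fluorogenic HMU-PC substrate for 60 min at 37 C. Stop solution raises pH to 10; fluorescence read at Ex 386/Em 447 nm.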
BRCA1 expr up: qHTS Assay to Identify Small Molecule Activators of BRCA1 Expression; MCF7-BRCA1-FFLuc reporter, luminescence, 48 h; response scale: scaled: vehicle 0%, 10 µM genistein 100%; Potency, µM (titrated, usually from 46.1 µM), usual class: activators; 380,000 compounds, 1.1% hits; AID 624202, 2012; note: nearly all actives have a fitted effect of over 80% in size
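Using MCF7 cells harboring a BRCA1 firefly luciferase reporter, plated 2 h before compound pinning, the screen measured luminescence after 48 h incubation. Responses were normalized to DMSO and 10 microM genistein, then fitted for concentration-effect.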
TSHR antagonist: Antagonists of the Thyroid Stimulating Hormone Receptor: HTS campaign; Thyrotropin receptor (Homo sapiens), P16473; TSHR-expressing cells, TSH-stimulated cAMP HTRF, 2 h; hits give low values; activity change, negative = inhibition, % at 11.5 µM; 330,000 compounds, 0.2% hits;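 active = activity change below a set negative limit, meaning inhibition stronger than a set level, cut at about -70% in these data; inconclusive = activity change between two set negative limits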
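Antagonism was scored as loss of TSH-driven cAMP in TSHR cells, stimulated with 4nM TSH (EC80) for 2 hours at 37 deg C and detected by homogeneous HTRF competition immunoassay.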
Apoferritin bind: qHTS Assay for Identification of Novel General Anesthetics; Ferritin light chain (Equus caballus), P02791; Potency, µM (doses to about 77.5 µM), actives largely listed as inhibitors; AID 485281, 2010; 350,000 compounds, 0.074% hits; apoferritin/1-aminoanthracene competitive binding, fluorescence; note: nearly all actives have a fitted effect of over 20% in size
Target sequence (P02791 2-175 limits assumed): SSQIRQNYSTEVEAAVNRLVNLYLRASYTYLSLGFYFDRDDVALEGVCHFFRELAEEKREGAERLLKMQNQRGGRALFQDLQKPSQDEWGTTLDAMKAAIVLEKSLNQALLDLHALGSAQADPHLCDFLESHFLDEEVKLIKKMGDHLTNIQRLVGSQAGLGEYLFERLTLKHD
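In PBS, apoferritin at 10 uM is loaded with 1-AMA from a 50% saturated solution. After 10 min of compound exposure at ambient temperature, reduced 535 nm fluorescence indicates probe displacement.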
A number is an active result; – = inactive; ? = inconclusive; · = no result given; ! = repeats disagree. Unless noted, calls come from the whole dose curve; as a rule, active = well fitted curve in the direction sought with a large enough effect; inconclusive = small, poorly fitted or top-dose-only effect, or another doubt; inactive = no such curve, though single readings can be large; an effect the other way counts as inactive or inconclusive.

SMILES	PTAP TSG101 blk	S-ASM inh	BRCA1 expr up	TSHR antagonist	Apoferritin bind
CCOC(=O)c1sc(=NC(=O)c2ccc(C)c(C)c2)n(C)c1C	–	–	3.2µM	–	–
O=P(O)(O)/C=C(\Cl)c1ccccc1	–	22µM	–	–	–
Cc1nc(-c2ccc(Cl)cc2)sc1C1(C)CC(c2ccccc2)=NO1 (stereo not drawn)	·	–	11µM	·	·
C=C1C(O)[C@@H]2O[C@]3(CC[C@H](/C=C/C(C)[C@@H]4CC(C)=CC5(O[C@H](C[C@@](C)(O)C(=O)O)CCC5O)O4)O3)CC[C@H]2O[C@@H]1C(O)CC(C)[C@H]1OC2(CCCCO2)CCC1C (stereo partly drawn)	–	–	?	-78	·
[O-]/[N+](=C/c1cccnc1)c1ccc(Br)cc1	–	–	11µM	–	–
c1ccc(CN2CCc3nc4ccccc4cc3C2)cc1	–	–	10µM	–	–
CC(C)(C)c1cc(C=C(C#N)C#N)cc(C(C)(C)C)c1O	–	–	–	-81	·
C/C1=C/C(=O)O[C@@H]2C[C@@H](CC[C@H](C)/C=C\CC1)O[C@@](O)(C1CSC(=O)N1)C2 (stereo partly drawn)	·	·	·	·	–
CN(CC(=O)N1CCc2ccccc21)S(=O)(=O)c1cccs1	–	–	4µM	–	–
Cc1cc2c(C(C)C)c(O)c(O)c(C=O)c2c(O)c1-c1c(C)cc2c(C(C)C)c(O)c(O)c(C=O)c2c1O	·	·	–	-80!	?
c1ccc(-c2cc(-c3ccccc3)[n+](-c3ccccc3)c(-c3ccccc3)c2)cc1	–	–	–	-78	–
O=C1NC(=S)NC(=O)C1=Cc1ccc(OCc2ccccc2)cc1	–	–	13µM	·	·
ClC1=C(Cl)C(Cl)(C2(Cl)C(Cl)=C(Cl)C(Cl)=C2Cl)C(Cl)=C1Cl	·	·	·	·	–
CC(C)[C@H](NC(=O)[C@H](CC(=O)O)NC(=O)[C@H](Cc1ccccc1)NC(=O)[C@@H](C)NC(=O)[C@@H](N)Cc1ccc(O)cc1)C(=O)N[C@H](C(=O)NCC(N)=O)C(C)C	·	·	·	·	–
NCC[C@H](NC(=O)[C@@H](N)CCCN=C(N)N[N+](=O)[O-])C(N)=O	·	·	·	·	–
CC/C(=C\C=C\[C@@H]1C=C[C@@H]2CCC[C@H]2[C@@H]1C(=O)c1ccc[nH]1)[C@@H]1O[C@@H]([C@@H](C)C(=O)O)CC[C@@H]1C	–	–	–	-72	–
CC(C)C1C(=O)N2CCC[C@H]2[C@]2(O)O[C@](NC(=O)[C@@H]3C=C4c5cccc6[nH]cc(c56)C[C@H]4N(C)C3)(C(C)C)C(=O)N12 (stereo partly drawn)	·	·	·	·	–
CC(C)C[C@H](NC(=O)CNC(=O)[C@H](CCC(N)=O)NC(=O)[C@H](Cc1ccc(O)cc1)NC(=O)[C@@H](NC(=O)[C@H](Cc1ccc(O)cc1)NC(=O)CNC(=O)[C@@H](N)CCCN=C(N)N)C(C)C)C(=O)O	·	·	·	·	–
O=C(CCc1ccccc1)N1Cc2cc(N3CCOCC3)ccc2-n2nncc2C1	·	·	–	·	·
Cc1ccc(NC(=O)c2ncn(CC(=O)NCc3ccc4c(c3)OCO4)n2)cc1C	–	–	11µM	–	·
O=C(O)CCC(CP(=O)(O)O)C(=O)O (stereo not drawn)	·	·	·	·	–
COc1cccc(NC(=O)N2CCC3(CC2)OCCO3)c1	–	–	11µM	–	–
OCC[n+]1c2ccccc2nc2ccc(N3CCOCC3)cc21	–	–	–	-71	–
CCOC(=O)c1ccccc1C(=O)OCC	–	–	–	·	·
CO/C1=C\C(C)=C\[C@@H](C)[C@@H](O)[C@@H](C)C/C(C)=C/C=C/[C@H](OC)[C@@H]([C@@H](C)[C@@H](O)[C@H](C)[C@@]2(O)C[C@@H](O)[C@H](C)C(C(C)C)O2)OC1=O (stereo partly drawn)	·	·	·	·	–
Nc1ccccc1C(=O)OCC(=O)N1CCc2ccccc21	–	–	?	–	–
CN(C)c1ccc(-[n+]2c(-c3ccccc3)cc(-c3ccccc3)cc2-c2ccccc2)cc1	–	–	–	–	?

Screening results from PubChem.
